The values that follow come from the supplement of paper PMC10811239.

The experiment concerns LEGO organoid PTN (PTEN-/-; TP53-/-; NF1-/-). Description: bioluminescence (viable cell) signal fold change after vs before treatment, normalised to DMSO (ratio); higher = more tumour cell growth / less inhibition. The following applies: 10 µM; treatment time 6 days. How it is done: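 Luc2-labelled iPSC-derived glioblastoma-like organoids (LEGOs, genotypes PT = PTEN-/-;TP53-/-, PTCC = plus CDKN2A/B-/-, PTN = plus NF1-/-) were treated with 10 uM drug for 6 days (applied every other day) at 37 C. Bioluminescence imaging was done before treatment and 2 days after the last dose. BLI signals were normalised to the DMSO control on the same day and then to the pre-treatment signal (N=3).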
In the case of `CC(C)C[C@H]1C(=O)N2CCC[C@H]2[C@]2(O)O[C@](NC(=O)[C@@H]3C[C@@H]4c5cccc6[nH]cc(c56)C[C@H]4N(C)C3)(C(C)C)C(=O)N12.CC(C)[C@@]1(NC(=O)[C@@H]2C[C@@H]3c4cccc5[nH]cc(c45)C[C@H]3N(C)C2)O[C@@]2(O)[C@@H]3CCCN3C(=O)[C@H](Cc3ccccc3)N2C1=O.CC(C)[C@H]1C(=O)N2CCC[C@H]2[C@]2(O)O[C@](NC(=O)[C@@H]3C[C@@H]4c5cccc6[nH]cc(c56)C[C@H]4N(C)C3)(C(C)C)C(=O)N12.CCC(C)[C@H]1C(=O)N2CCC[C@H]2[C@]2(O)O[C@](NC(=O)[C@@H]3C[C@@H]4c5cccc6[nH]cc(c56)C[C@H]4N(C)C3)(C(C)C)C(=O)N12.CS(=O)(=O)O` [Dihydroergotoxine mesylate], the bioluminescence is 1.88.

For `COc1ccc(C(CN(C)C)C2(O)CCCCC2)cc1.Cl` (configuration not stated) [Venlafaxine hydrochloride], the bioluminescence was 1.33.

Regarding `CCC1(c2ccc(N)cc2)CCC(=O)NC1=O` (configuration not stated) [Aminoglutethimide], the bioluminescence was 1.07.

For `CCOC(=O)c1cncn1[C@H](C)c1ccccc1` [Etomidate], the bioluminescence was determined as 2.17.

Turning to `CC[C@@H](C(N)=O)N1CCCC1=O` [Levetiracetam], the bioluminescence came to 0.81.

Turning to `CCN(C)C(=O)Oc1cccc([C@H](C)N(C)C)c1` [Rivastigmine], the bioluminescence was 1.18.

As for `Cc1cccc([C@H](C)c2cnc[nH]2)c1C.Cl` [Dexmedetomidine HCl], the bioluminescence came out at 0.581.

As for `CN(C)C(=O)Oc1ccc[n+](C)c1.[Br-]` [Mestinon], the bioluminescence turned out to be 0.642.

Consider `COc1cc2c(cc1OC)[C@@H]1CC(=O)[C@@H](CC(C)C)CN1CC2.COc1cc2c(cc1OC)[C@H]1CC(=O)[C@H](CC(C)C)CN1CC2` [Tetrabenazine], for which the bioluminescence worked out at 0.557.

As for `Cl.Cn1c(CCCC(=O)O)nc2cc(N(CCCl)CCCl)ccc21` [Bendamustine hydrochloride], the bioluminescence came out at 1.14.

Consider `NCC1(CC(=O)O)CCCCC1` [Gabapentin], for which the bioluminescence was 0.585.

For the compound `CCN(C)C(=O)Oc1cccc([C@H](C)N(C)C)c1.O=C(O)[C@H](O)[C@@H](O)C(=O)O` [Rivastigmine tartrate], the bioluminescence turned out to be 1.33.

Turning to `CC(C)c1cccc(C(C)C)c1O` [Propofol], the bioluminescence came to 1.2.

On to `NCC(CC(=O)O)c1ccc(Cl)cc1` (configuration not stated) [Baclofen], for which the bioluminescence came out at 1.95.

As to `O=C(O)CCCc1ccc(N(CCCl)CCCl)cc1` [Chloroambucil], the bioluminescence turned out to be 1.36.

Take `Cc1n[nH]cc1-c1cc2[nH]c([C@@H]3CC4CCN3CC4)nc(=O)c2s1` [Simurosertib]: the bioluminescence worked out at 1.05.

For `CN[C@@H]1C[C@H]2O[C@@](C)([C@@H]1OC)n1c3ccccc3c3c4c(c5c6ccccc6n2c5c31)C(=O)NC4` [Staurosporine], the bioluminescence was determined as 0.
